{
  "source": "PubChem BioAssay AID651813",
  "about": "(National Center for Advancing Translational Sciences (NCATS), 2012)",
  "note": "The campaign covered roughly 2,100 compounds. About 1,100 (52%) were called active. Roughly 27% stayed inconclusive and do not appear here. The set was probably picked from earlier hits. The list shows a part of the results. A number with no mark means an inactive call. The call rests on the fitted dose curve; in most records, active means well fitted inhibition curve with a large enough effect; inconclusive means small, poorly fitted or top-dose-only effect; inactive means no such curve, though single readings can be large or run the other way. Potency means the concentration at half of the fitted maximal effect.",
  "data": [
    {"molecular_target": "DNA dC->dU-editing enzyme APOBEC-3G (Homo sapiens) (UniProt Q9HC16)", "sequence (Q9HC16 whole entry, looked up)": "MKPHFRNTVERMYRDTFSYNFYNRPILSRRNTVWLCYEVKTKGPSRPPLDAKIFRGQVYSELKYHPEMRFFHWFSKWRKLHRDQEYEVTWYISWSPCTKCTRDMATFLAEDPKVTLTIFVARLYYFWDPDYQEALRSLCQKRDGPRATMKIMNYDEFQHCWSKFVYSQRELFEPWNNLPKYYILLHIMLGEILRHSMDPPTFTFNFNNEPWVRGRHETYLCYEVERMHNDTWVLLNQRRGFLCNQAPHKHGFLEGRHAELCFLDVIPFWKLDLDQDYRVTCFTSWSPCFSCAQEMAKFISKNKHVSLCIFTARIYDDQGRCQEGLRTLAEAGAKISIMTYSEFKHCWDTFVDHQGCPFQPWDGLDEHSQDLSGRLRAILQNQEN", "test": "qHTS for inhibitors of Vif-A3G interactions: Cherry picks counterscreen;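 further: hits raise yellow fluorescence by blocking Vif-driven A3G-eYFP degradation; nearly all actives have a fitted effect of over 70% in size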;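 on max response: max response given as percent of control signal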", "details": "HeLa A3G-eYFP + Vif (tagged APOBEC3G with the HIV-1 protein that degrades it), eYFP fluorescence, 24 h", "procedure,_shortened": "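HeLa cells stably expressing A3G-eYFP and Vif were treated for 24 h at 37 deg C with compounds at several concentrations; yellow fluorescence (Ex 488 nm, Em 500-530 nm) read by Acumen Explorer, MG132 as positive control.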", "units": {"max response": "%"}, "values": [
      {"smiles": "O=C(N/N=C/c1c[nH]c2ccccc12)C1COc2ccccc2O1", "note": "(configuration not stated)", "Potency": "14 µM (active)"},
      {"smiles": "COc1cc(/C=C(/C#N)c2nc3ccccc3[nH]2)ccc1OCC(=O)Nc1ccccc1C(C)C", "Potency": "13 µM (active)"},
      {"smiles": "N#CC1=C(N)Oc2cc(N)ccc2C1C1CC=CCC1", "note": "(configuration not stated)", "Potency": "5.59 µM (active)"},
      {"smiles": "CCOc1cccc(-n2nnnc2-c2ccc(OC)cc2)c1", "Potency": "4.98 µM (active)"},
      {"smiles": "CCc1cccc2cc3c(N)c(C(=O)Nc4ccc(S(=O)(=O)N5CCCC5)cc4)sc3nc12", "Potency": "5.59 µM (active)"},
      {"smiles": "O=C1S/C(=C\\c2ccc(N3CCOCC3)o2)C(=O)N1c1ccccc1", "Potency": "1.98 µM (active)"},
      {"smiles": "CCOC(=S)SCC(=O)N1CCc2cc(OC)ccc2C1C1C(=O)CCCC1=O", "note": "(configuration not stated)", "Potency": "14 µM (active)"},
      {"smiles": "Cn1cc(/C=C/c2ccnc3ccccc23)c2ccccc21", "Potency": "20.6 µM (active)"},
      {"smiles": "O=C(N/N=C/C=C/c1ccco1)c1ccncc1", "max response": 0.191},
      {"smiles": "COc1ccc(/C=N/NC(=O)c2cc(OC)c(OC)c(OC)c2)cc1CN1CCc2cc(OC)c(OC)cc2C1C", "note": "(configuration not stated)", "Potency": "12.5 µM (active)"},
      {"smiles": "CCOc1ccc(CCNC(=O)c2ccc(Cn3c(=O)c4cccn4c4cccnc43)cc2)cc1", "max response": -3.64},
      {"smiles": "COc1ccc(NC(=O)c2oc3ccc(S(=O)(=O)N4CCOCC4)cc3c2C)cc1", "max response": 9.65},
      {"smiles": "Cn1c(=S)c2[nH]c(SCCN3CCCC3)nc2n(C)c1=O", "max response": 14.3},
      {"smiles": "C(=C\\c1c[nH]c2ccccc12)/c1nccc2ccccc12", "Potency": "10.3 µM (active)"},
      {"smiles": "Cc1ccc(Cn2nnc3c(=O)n(CC(=O)NCc4ccccc4)cnc32)cc1", "Potency": "8.86 µM (active)"},
      {"smiles": "COc1ccc(/C=C/c2ccnc3ccccc23)c(OC)c1", "Potency": "16.4 µM (active)"},
      {"smiles": "N#Cc1c(C(F)(F)F)cc(-c2ccco2)nc1SCc1ccccn1", "Potency": "16.4 µM (active)"},
      {"smiles": "COc1cc(/C=C2/SC(=S)N(Cc3ccccc3)C2=O)cc(OC)c1O", "Potency": "12.5 µM (active)"},
      {"smiles": "CN(C)c1ccc(/C=N/NC(=O)c2ccccc2Cl)cc1", "Potency": "4.98 µM (active)"},
      {"smiles": "CCCc1nc2c(C)cc(Br)cn2c1Cc1ccccc1", "max response": -5.65},
      {"smiles": "N#CC1=C(N)Oc2cc(N)ccc2C1c1ccccc1F", "note": "(configuration not stated)", "Potency": "9.94 µM (active)"},
      {"smiles": "CO/N=C\\CC(=O)Nc1ccc(Oc2ccccc2)cc1", "Potency": "1.98 µM (active)"},
      {"smiles": "COc1ccccc1-c1c(C#N)c(N)nc2c1CCc1ccccc1-2", "Potency": "6.27 µM (active)"},
      {"smiles": "O=C1NC(c2ccccc2Br)=N/C1=C\\c1ccco1", "max response": -4.52},
      {"smiles": "CCOc1cc(/C=C(/C#N)C(=O)Nc2ccc(O)cc2)cc(Br)c1O", "Potency": "17.7 µM (active)"},
      {"smiles": "O=C(NN=Cc1c(O)ccc2ccccc12)c1ccc2c(c1)OCO2", "max response": 1.53},
      {"smiles": "CN[C@H]1CCc2cc(OC)c(OC)c(OC)c2-c2ccc(N(C)CC(OC)OC)c(=O)cc21", "Potency": "6.27 µM (active)"}
    ]}
  ]
}
